Measurements reported in the supplement of paper PMC6555819.

Assays:
Assay in all cases: PBM binding z-score (relative to random genomic background probes); higher = stronger binding; sequences stand for … in GC…GCGATTGACAGCGTAGAATGAAGG
[1] = test system: PPARg:RXRa DBDmut IVT, anti-RXR (DBD mutation: RXRa K156A/R161A, NR concentration 270 nM, RXRa partner concentration 90 nM)
Outline: (§1)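 Random background probes are the reference for binding z-scores. These scores derive from regression-normalized fluorescence on custom Agilent 4×180K protein-binding microarrays incubated 1 h with ligand-free nuclear receptor dimers. Binding was detected with antibodies against each partner (one per run).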

[2] = test system: PPARg:RXRa IVT, anti-PPARg (NR concentration 270 nM, RXRa partner concentration 90 nM)
Outline: as §1

[3] = test system: PPARg DBDmut:RXRa IVT, anti-PPARg (DBD mutation: PPARg1 K132A/R137A, NR concentration 270 nM, RXRa partner concentration 90 nM)
Outline: as §1

[4] = test system: PPARg DBDmut IVT, anti-PPARg (DBD mutation: PPARg1 K132A/R137A, NR concentration 270 nM)
Outline: as §1

[5] = test system: PPARg homodimer (NR concentration 180 nM)
Outline: as §1

[6] = test system: PXR:RXRa (NR concentration 270 nM, RXRa partner concentration 90 nM)
Outline: as §1

[7] = test system: PXR homodimer (NR concentration 270 nM)
Outline: as §1

[8] = test system: RARa:RXR (NR concentration 270 nM, RXRa partner concentration 90 nM)
Outline: as §1

[9] = test system: RARa homodimer (NR concentration 270 nM)
Outline: as §1

[10] = test system: RARb:RXRa (NR concentration 270 nM, RXRa partner concentration 90 nM)
Outline: as §1

[11] = test system: RARb homodimer (NR concentration 270 nM)
Outline: as §1

[12] = test system: RARg:RXRa (NR concentration 270 nM, RXRa partner concentration 90 nM)
Outline: as §1

[13] = test system: RARg homodimer (NR concentration 270 nM)
Outline: as §1

[14] = test system: RXRa DBDmut IVT, anti-RXR (DBD mutation: RXRa K156A/R161A, NR concentration 90 nM)
Outline: as §1

[15] = test system: RXRa homodimer (NR concentration 180 nM)
Outline: as §1

[16] = test system: THRa:RXRa (NR concentration 90 nM, RXRa partner concentration 90 nM)
Outline: as §1

[17] = test system: THRa homodimer (NR concentration 90 nM)
Outline: as §1

[18] = test system: VDR homodimer (NR concentration 270 nM)
Outline: as §1

Sequence | PBM binding z-score [1] | PBM binding z-score [2] | PBM binding z-score [3] | PBM binding z-score [4] | PBM binding z-score [5] | PBM binding z-score [6] | PBM binding z-score [7] | PBM binding z-score [8] | PBM binding z-score [9] | PBM binding z-score [10] | PBM binding z-score [11] | PBM binding z-score [12] | PBM binding z-score [13] | PBM binding z-score [14] | PBM binding z-score [15] | PBM binding z-score [16] | PBM binding z-score [17] | PBM binding z-score [18]
TCTTGTAGATCAACAGGAGGGTAAGAAAGATCGA | 1.73 | 0.871 | 0.452 | 0.0976 | -0.361 | 0.00133 | -0.381 | -0.112 | 0.0256 | 0.107 | -0.229 | 0.172 | 0.108 | 0.172 | 0.0944 | -0.144 | -1.1 | -0.319
TGAATGAGGTTATAAGATCAGGGTACGTTGCAAA | 0.889 | 1.69 | 1.22 | 0.612 | 0.135 | 1.17 | 0.33 | 1.74 | 0.229 | 1.27 | 0.678 | 1.49 | 1 | 0.96 | 2.09 | 2.04 | 0.622 | 1.73
TAGACTAGGTCATGCGGGCCAGTATAGTGTCGGC | 5.86 | 6.59 | 1.88 | 2.4 | 0.793 | 1.06 | -0.131 | 1.67 | -0.228 | 3.55 | 2.66 | 3.38 | 4.13 | 0.0121 | 2.73 | 2.84 | 0.705 | 0.756
ATCGAAAGGTCGTGAGGTCAGTATACAGAAAGGC | 0.335 | 2.89 | 1.16 | 0.766 | 3.48 | 5.08 | 0.97 | 5.65 | 1.02 | 5.02 | 4.83 | 6.17 | 5.53 | 2.13 | 6.57 | 4.25 | 3.19 | 3.51
AGTTAAAGTTCAGGACGAGGTAACGTAAAGCACG | -0.314 | 1.18 | 0.861 | 1.1 | 2.09 | 2.95 | 1.51 | 2.66 | 0.705 | 4.06 | 3.04 | 4.5 | 4.39 | 3.27 | 2.72 | 3.85 | 1.96 | 2.43
TCGAGTAGGTTACCAATGGGGCATTCGGCTTTCT | 3.25 | 2.7 | -1.22 | -1.07 | 0.209 | -0.187 | -0.566 | 0.111 | -1.05 | 0.768 | 0.464 | 1.01 | 0.0889 | 0.423 | 0.335 | -0.119 | -0.584 | -0.411
CTCGAAAGGTCCTGCTCAGGTGAGTATACCAAAC | -0.108 | 0.189 | 0.172 | -0.54 | -0.47 | -0.11 | -0.684 | 0.631 | -0.103 | 1.06 | 0.614 | 0.95 | 0.414 | -0.0806 | 0.666 | 2.11 | 0.634 | -0.488
